Measurements published in paper PMC4336329 (PLoS ONE, 2015).
Out of some 310,000 compounds screened, about 14,000 (4.5%) showed an effect of 50% or more. Effects have a minus sign here. The entries come from a sample that favours strong results as a whole.

target: human ether-à-go-go-related gene (hERG) potassium channel (human, UniProt Q12809); experiment: primary screen, population patch clamp on CHO cells stably expressing hERG; higher = less effect of the substance
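Further: peak tail current of the secondary pulse compared with the same well before compound.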

human ether-à-go-go-related gene (hERG) potassium channel, sequence (Q12809 whole entry, looked up): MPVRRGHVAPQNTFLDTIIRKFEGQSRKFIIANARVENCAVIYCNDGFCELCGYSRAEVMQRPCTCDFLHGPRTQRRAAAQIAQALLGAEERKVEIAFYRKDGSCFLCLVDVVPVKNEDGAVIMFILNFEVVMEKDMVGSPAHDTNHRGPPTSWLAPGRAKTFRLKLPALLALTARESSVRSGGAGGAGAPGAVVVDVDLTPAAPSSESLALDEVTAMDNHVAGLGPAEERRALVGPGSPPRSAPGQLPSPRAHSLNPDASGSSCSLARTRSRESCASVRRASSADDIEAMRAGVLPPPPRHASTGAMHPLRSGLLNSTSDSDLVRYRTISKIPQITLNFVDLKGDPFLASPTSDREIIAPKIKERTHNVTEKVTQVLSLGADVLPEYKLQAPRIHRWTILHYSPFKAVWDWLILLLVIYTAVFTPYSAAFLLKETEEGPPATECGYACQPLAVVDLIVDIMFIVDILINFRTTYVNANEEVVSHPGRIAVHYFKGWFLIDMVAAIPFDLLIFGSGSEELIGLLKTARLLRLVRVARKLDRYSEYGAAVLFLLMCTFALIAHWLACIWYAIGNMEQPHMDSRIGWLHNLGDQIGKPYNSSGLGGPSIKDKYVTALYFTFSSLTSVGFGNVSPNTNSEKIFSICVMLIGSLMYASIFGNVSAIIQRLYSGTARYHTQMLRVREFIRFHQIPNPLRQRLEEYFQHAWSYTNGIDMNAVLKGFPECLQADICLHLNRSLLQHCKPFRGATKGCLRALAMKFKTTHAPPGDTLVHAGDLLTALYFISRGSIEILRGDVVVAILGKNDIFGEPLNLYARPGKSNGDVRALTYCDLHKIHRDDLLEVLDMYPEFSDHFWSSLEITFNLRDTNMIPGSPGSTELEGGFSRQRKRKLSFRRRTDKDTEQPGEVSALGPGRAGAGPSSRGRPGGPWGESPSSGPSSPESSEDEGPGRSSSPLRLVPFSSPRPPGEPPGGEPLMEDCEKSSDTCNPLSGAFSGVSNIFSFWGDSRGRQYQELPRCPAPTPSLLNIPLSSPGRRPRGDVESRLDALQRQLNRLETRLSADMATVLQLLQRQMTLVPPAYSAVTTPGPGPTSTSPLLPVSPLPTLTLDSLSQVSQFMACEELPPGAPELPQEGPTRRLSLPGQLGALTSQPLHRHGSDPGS

In order of rising “hERG current change (%, negative = inhibition) at 10uM” value:
1. CN1CCN(C(CNS(=O)(=O)c2ccc(Br)cc2)c2ccc3c(c2)OCO3)CC1 (stereo not drawn)  -79.8%
2. COc1ccc2cc(CCNC(=O)c3cccc([N+](=O)[O-])c3)c(=O)[nH]c2c1  -79.2%
3. Cc1nn(CCCC(=O)N2CCc3ccccc3C2)c(=O)c2cc3sccc3n12  -75.5%
4. O=C(c1ccc(-n2cncn2)c([N+](=O)[O-])c1)N1CCN(S(=O)(=O)c2ccc(F)c(F)c2)CC1  -72.7%
5. O=C(c1ccc(-n2cncn2)c([N+](=O)[O-])c1)N1CCN(S(=O)(=O)c2cccc(F)c2)CC1  -71.9%
6. CN1CCN(C(=O)/C(=C/c2ccc(F)cc2)c2ccsc2)CC1.Cl  -70.1%
7. O=C(c1ccc(-n2cncn2)c([N+](=O)[O-])c1)N1CCN(c2cccc(Cl)c2)CC1  -68.5%
8. COc1ccc(C)cc1S(=O)(=O)NCC(c1ccc2c(c1)OCO2)N1CCN(C)CC1 (stereo not drawn)  -68.2%
9. C#CCN(Cc1ccco1)C(=O)c1ccc(OC2CCN(Cc3ccccn3)CC2)cc1  -66.9%
10. C=CCN1C(=O)c2ccc(C(=O)N3CCN(S(=O)(=O)c4cccc(F)c4)CC3)cc2C1=O  -62.7%
11. O=C(c1ccc(-n2cncn2)c([N+](=O)[O-])c1)N1CCN(S(=O)(=O)c2ccc(Cl)cc2)CC1  -61.4%
12. CC#CCN(Cc1ccco1)C(=O)c1ccc(OC2CCN(Cc3ccccn3)CC2)cc1  -60.3%
13. CN1CCN(C(=O)/C(=C\c2ccccc2)c2ccccc2)CC1  -59.9%
14. CCOc1ccc(S(=O)(=O)NCC(c2ccc3c(c2)OCO3)N2CCN(C)CC2)cc1 (stereo not drawn)  -59.2%
15. Cc1cccc(N2CCN(C(=O)c3ccc(-n4cncn4)c([N+](=O)[O-])c3)CC2)c1C  -58.9%
16. O=C(c1ccc(-n2cncn2)c([N+](=O)[O-])c1)N1CCN(S(=O)(=O)c2c(F)cccc2F)CC1  -56.8%
17. CN1CCN(C(=O)/C(=C/c2ccccc2)c2ccccc2)CC1  -54.8%
18. Cc1ccc2[nH]c(=O)c(CN(C(=O)c3cccc([N+](=O)[O-])c3)C(C)C)cc2c1  -50.5%
19. CCOC(=O)C1CCCN(C(=O)CCCn2nc(C)n3c(cc4sccc43)c2=O)C1 (stereo not drawn)  -49.3%
20. Cc1cc2cc(CCNC(=O)c3cccc([N+](=O)[O-])c3)c(=O)[nH]c2cc1C  -47.1%
21. Nc1ccc(C(=O)N2CCN(S(=O)(=O)c3ccc(Cl)cc3)CC2)cc1[N+](=O)[O-]  -46.1%
22. COc1ccc(F)cc1S(=O)(=O)NCC(c1ccc2c(c1)OCO2)N1CCN(C)CC1 (stereo not drawn)  -45.6%
23. O=C(c1ccc(-n2cncn2)c([N+](=O)[O-])c1)N1CCN(S(=O)(=O)c2ccccc2F)CC1  -45.1%
24. C#CCN(C(=O)c1ccc(OC2CCN(Cc3ccccn3)CC2)cc1)C1CCCCC1  -39.6%
25. CCN(Cc1cc2cc(C)ccc2[nH]c1=O)C(=O)c1cccc([N+](=O)[O-])c1  -37.9%
26. CC1(c2nnc(-c3ccc(F)cc3)o2)CC(c2c(Cl)cccc2Cl)=NO1 (stereo not drawn)  -37%
27. O=C(Nc1ccc(F)c(F)c1)c1ccc(-n2cncn2)c([N+](=O)[O-])c1  -35.7%
28. COc1ccc(C(CNCC(=O)Nc2ccccc2F)N(C)C)cc1.O=C(O)C(=O)O (stereo not drawn)  -35.1%
29. O=C(Nc1cccc(Cl)c1)c1ccc(-n2cncn2)c([N+](=O)[O-])c1  -35%
30. C=CCN1C(=O)c2ccc(C(=O)N3CCN(S(=O)(=O)c4cccc([N+](=O)[O-])c4)CC3)cc2C1=O  -30.4%
31. CC1CC(C)CN(C(=O)/C(=C\c2ccccc2)c2ccccc2)C1 (stereo not drawn)  -27.4%
32. O=C(NNC(=O)c1ccc(-n2cncn2)c([N+](=O)[O-])c1)c1cccc(Cl)c1  -26.3%
33. COc1ccc(NS(=O)(=O)c2cc(NC(=O)c3ccc(=O)[nH]n3)ccc2N2CCOCC2)cc1  -23.2%
34. CCOC(=O)CCCn1nc(C)n2c(cc3sccc32)c1=O  -21.6%
35. COc1ccc(-c2noc(N3CCC(C(=O)NCc4ccc(F)cc4)CC3)n2)cc1  -20.4%
36. Cc1ccc2cc(CCNC(=O)c3cccc([N+](=O)[O-])c3)c(=O)[nH]c2c1  -20.2%
37. CC1CCCCN1C(=O)/C(=C\c1ccccc1)c1ccccc1 (stereo not drawn)  -17.4%
38. C/C(=C/c1ccccc1)C(=O)N1CCN(c2ccccc2)CC1  -16.2%
39. O=S(=O)(NCC(c1ccc2c(c1)OCO2)N1CCOCC1)c1ccc(Br)cc1 (stereo not drawn)  -16%
40. COc1ccc(S(=O)(=O)NCC(c2ccc3c(c2)OCO3)N2CCN(C)CC2)cc1OC (stereo not drawn)  -15.5%
41. C=CCN1C(=O)c2ccc(C(=O)N3CCN(S(=O)(=O)c4cccc(Cl)c4)CC3)cc2C1=O  -14.8%
42. CC(O)CNc1nc2c(c(=O)n(C)c(=O)n2C)n1C/C=C/c1ccccc1 (stereo not drawn)  -13.7%
43. COc1ccc(C)cc1S(=O)(=O)NCC(c1ccc2c(c1)OCO2)N1CCOCC1 (stereo not drawn)  -13.6%
44. CC(C)N(Cc1cc2ccccc2[nH]c1=O)C(=O)c1cccc([N+](=O)[O-])c1  -13.4%
45. COC(=O)C1=CN(Cc2ccccc2)C=C(C(=O)OC)C1c1cc(F)ccc1F  -12.6%
46. COCCn1c(-c2ccccc2)nc(=S)c2c1CC(C)(C)OC2  -11.5%
47. O=C(c1ccc(Cl)c([N+](=O)[O-])c1)N1CCN(S(=O)(=O)c2ccc(Cl)cc2)CC1  -11.3%
48. O=C(NNC(=O)c1ccc(-n2cncn2)c([N+](=O)[O-])c1)c1ccc(Cl)cc1  -9.94%
49. CN(C(=O)c1ccc(OC2CCN(Cc3ccccn3)CC2)cc1)C1CCCCC1  -9.82%
50. C=CCN(CC=C)C(=O)c1ccc(OC2CCN(Cc3ccccn3)CC2)cc1  -9.67%
51. Cc1ccc(S(=O)(=O)NCC(c2ccc3c(c2)OCO3)N2CCOCC2)cc1 (stereo not drawn)  -8.63%
52. CN(Cc1ccco1)C(=O)c1ccc(OC2CCN(Cc3ccccn3)CC2)cc1  -6.63%
53. COc1ccc(S(=O)(=O)NCC(c2ccc3c(c2)OCO3)N2CCOCC2)cc1 (stereo not drawn)  -6.41%
54. CCOc1cnc(-c2c(-c3ccccc3Cl)noc2C)o1  -3.56%
55. c1ccc(-c2csc3ncnc(N4CCc5ccccc5C4)c23)cc1  -1.81%
56. CC(=O)C1C2c3ccccc3OC1(C)N=c1s/c(=C/c3cn(C)nc3C)c(=O)n12 (stereo not drawn)  -0.454%
57. O=C(O)/C(=C\c1ccccc1)c1ccccc1  -0.424%
58. O=C(Nc1ccccc1C(=O)Nc1ccccc1)c1cccs1  -0.413%
59. O=C(CCCN1C(=O)C2CC=CCC2C1=O)Nc1ccccc1F (stereo not drawn)  1.61%
60. CC(=N)C1=C(O)CC(C)(C)CC1=O  1.84%
61. Cc1nn(C(C)(C)C)c(C)c1/C=N/OC(=O)Nc1ccc(Cl)c(Cl)c1  1.85%
62. Cc1ccc2cccnc2c1N  4.5%
63. COC(=O)c1nnn(-c2nonc2N)c1CN1CCc2ccccc21  4.57%
64. CN1CCN(C(=O)/C(C#N)=C/c2ccc(F)cc2)CC1.Cl  6.63%
65. COc1ccccc1CN(C)C(=O)c1ccc(COc2ccccc2)cc1  6.77%
66. O=C(c1ccncc1)N1CCN(S(=O)(=O)c2cccc(F)c2)CC1  7.6%
67. O=C(NNC(=O)c1ccccc1F)c1ccc(-n2cncn2)c([N+](=O)[O-])c1  7.74%
68. c1ccc(CNCC2COc3ccccc3O2)cc1 (stereo not drawn)  8.17%
69. CCOC(=O)c1cnn(-c2nc(CC)nc3sc4c(c23)CCC4)c1N  8.44%
70. CN1CCN(C(=O)CCC(=O)c2ccc(F)cc2)CC1  8.49%
71. NC(=O)c1ccccc1NC(=O)C1CCCO1 (stereo not drawn)  8.51%
72. CC(=O)NCCCC(=O)NN1C(=S)N(Cc2ccccc2)C(=O)C1CC(=O)Nc1cccc(C)c1 (stereo not drawn)  8.8%
73. COc1ccc(NC(=O)C2CCN(S(=O)(=O)c3cccc4cccnc34)CC2)cc1OC  9.47%
74. O=C(O)c1ccc(-n2cncn2)c([N+](=O)[O-])c1  11.6%
75. O=C(c1ccc2nc[nH]c2c1)N1CCN(S(=O)(=O)c2cccc(F)c2)CC1  12%
76. O=C(NC(=O)c1ccc(F)cc1)Nc1nc(-c2cccs2)cc(C(F)(F)F)n1  12.2%
77. O=C(NC1CC(=O)N(c2ccc3c(c2)OCCO3)C1)N1CCCCC1 (stereo not drawn)  12.4%
78. CCC(CC)c1nnc(NC(=O)CCc2ccc(OC)cc2)s1  13.1%
79. Cc1cnc(NC(=O)c2ccco2)s1  13.9%
80. Cn1nnnc1SCC(=O)N1CCOCC1  16.2%
81. CC(=O)Nc1ccc(SCC(=O)c2ccc(Br)s2)cc1  19.5%
82. Cc1cccc(N2CCN(c3ccc(C(N)=O)cc3[N+](=O)[O-])CC2)c1C  21.7%
83. Cc1cccc2c(=O)c(C(=O)NCCc3ccccc3)c[nH]c12  21.9%
84. O=C(Cn1c(CO)nc2ccccc21)Nc1ccccc1Cl  25.1%
